Data from PMC11062922 (Nature Chemical Biology, 2023).
Where two headings read alike, the source gives them in different places.

How the values were obtained:
[1] = tested on: MARK3; conditions: read-out: apparent Kd, n = 1
[2] = tested on: MARK4; conditions: read-out: apparent Kd, n = 1
[3] = compound concentrations:100 nM and 1000 nM (sheet 'Lestaurtinib' of Supplementary Table 1),run:Lestaurtinib_02606_R3,Plate:MR019
[4] = compound concentrations:100 nM and 1000 nM (sheet 'Lestaurtinib' of Supplementary Table 1),run:Lestaurtinib_02624_R2,Plate:MR020
[5] = compound concentrations:100 nM and 1000 nM (sheet 'Lestaurtinib' of Supplementary Table 1),run:Lestaurtinib_02724_R3,Plate:MR021
[6] = compound concentrations:100 nM and 1000 nM (sheet 'Lestaurtinib' of Supplementary Table 1),run:Lestaurtinib_02752_R3,Plate:MR025
[7] = compound concentrations:100 nM and 1000 nM (sheet 'Lestaurtinib' of Supplementary Table 1),run:Lestaurtinib_02765_R3,Plate:MR026
[8] = compound concentrations:100 nM and 1000 nM (sheet 'Lestaurtinib' of Supplementary Table 1),run:Lestaurtinib_02766_R3,Plate:MR027
[9] = compound concentrations:100 nM and 1000 nM (sheet 'Lestaurtinib' of Supplementary Table 1),run:Lestaurtinib_02768_R3,Plate:MR028
[10] = compound concentrations:100 nM and 1000 nM (sheet 'Lestaurtinib' of Supplementary Table 1),run:Lestaurtinib_02795_R1,Plate:MR022

Lestaurtinib
potency estimated from few doses [1, 3]: 162 nM
potency estimated from few doses ([1]; compound concentrations:100 nM and 1000 nM (sheet 'Lestaurtinib' of Supplementary Table 1),run:Lestaurtinib_02624_R1,Plate:MR020): 146 nM
potency estimated from few doses [1, 4]: 143 nM
potency estimated from few doses ([1]; compound concentrations:100 nM and 1000 nM (sheet 'Lestaurtinib' of Supplementary Table 1),run:Lestaurtinib_02724_R1,Plate:MR021): 157 nM
potency estimated from few doses ([1]; compound concentrations:100 nM and 1000 nM (sheet 'Lestaurtinib' of Supplementary Table 1),run:Lestaurtinib_02724_R2,Plate:MR021): 180 nM
potency estimated from few doses [1, 5]: 163 nM
potency estimated from few doses [1, 6]: 189 nM
potency estimated from few doses [1, 7]: 143 nM
potency estimated from few doses [1, 8]: 137 nM
potency estimated from few doses [1, 9]: 136 nM
potency estimated from few doses [1, 10]: 154 nM
potency estimated from few doses ([1]; compound concentrations:100 nM and 1000 nM (sheet 'Lestaurtinib' of Supplementary Table 1),run:Lestaurtinib_02795_R2,Plate:MR022): 141 nM
potency estimated from few doses ([1]; compound concentrations:100 nM and 1000 nM (sheet 'Lestaurtinib' of Supplementary Table 1),run:Lestaurtinib_02795_R3,Plate:MR022): 268 nM
potency estimated from few doses ([1]; compound concentrations:100 nM and 1000 nM (sheet 'Lestaurtinib' of Supplementary Table 1),run:Lestaurtinib_02896_R1,Plate:MR030): 142 nM
potency estimated from few doses ([1]; compound concentrations:100 nM and 1000 nM (sheet 'Lestaurtinib' of Supplementary Table 1),run:Lestaurtinib_02896_R3,Plate:MR030): 159 nM
potency estimated from few doses ([1]; compound concentrations:100 nM and 1000 nM (sheet 'Lestaurtinib' of Supplementary Table 1),run:Lestaurtinib_03172_R1,Plate:MR031): 161 nM
potency estimated from few doses ([1]; compound concentrations:100 nM and 1000 nM (sheet 'Lestaurtinib' of Supplementary Table 1),run:Lestaurtinib_03172_R2,Plate:MR031): 207 nM
potency estimated from few doses ([1]; compound concentrations:100 nM and 1000 nM (sheet 'Lestaurtinib' of Supplementary Table 1),run:Lestaurtinib_03172_R3,Plate:MR031): 146 nM
potency estimated from few doses ([1]; compound concentrations:100 nM and 1000 nM (sheet 'Lestaurtinib' of Supplementary Table 1),run:Lestaurtinib_03260_R1,Plate:MR033): 381 nM
potency estimated from few doses ([1]; compound concentrations:100 nM and 1000 nM (sheet 'Lestaurtinib' of Supplementary Table 1),run:Lestaurtinib_03260_R2,Plate:MR033): 379 nM
potency estimated from few doses ([1]; compound concentrations:100 nM and 1000 nM (sheet 'Lestaurtinib' of Supplementary Table 1),run:Lestaurtinib_03260_R3,Plate:MR033): 184 nM
potency estimated from few doses ([2]; compound concentrations:100 nM and 1000 nM (sheet 'Lestaurtinib' of Supplementary Table 1),run:Lestaurtinib_02339_R2,Plate:MR001): 165 nM
potency estimated from few doses ([2]; compound concentrations:100 nM and 1000 nM (sheet 'Lestaurtinib' of Supplementary Table 1),run:Lestaurtinib_02339_R3,Plate:MR001): 385 nM
potency estimated from few doses ([2]; compound concentrations:100 nM and 1000 nM (sheet 'Lestaurtinib' of Supplementary Table 1),run:Lestaurtinib_02364_R1,Plate:MR002): 73 nM
potency estimated from few doses ([2]; compound concentrations:100 nM and 1000 nM (sheet 'Lestaurtinib' of Supplementary Table 1),run:Lestaurtinib_02367_R2,Plate:MR003): 79.7 nM
potency estimated from few doses ([2]; compound concentrations:100 nM and 1000 nM (sheet 'Lestaurtinib' of Supplementary Table 1),run:Lestaurtinib_02367_R3,Plate:MR003): 85.1 nM
potency estimated from few doses ([2]; compound concentrations:100 nM and 1000 nM (sheet 'Lestaurtinib' of Supplementary Table 1),run:Lestaurtinib_02381_R3,Plate:MR004): 209 nM
potency estimated from few doses ([2]; compound concentrations:100 nM and 1000 nM (sheet 'Lestaurtinib' of Supplementary Table 1),run:Lestaurtinib_02422_R1,Plate:MR006): 74.8 nM
potency estimated from few doses ([2]; compound concentrations:100 nM and 1000 nM (sheet 'Lestaurtinib' of Supplementary Table 1),run:Lestaurtinib_02422_R3,Plate:MR006): 86.4 nM
potency estimated from few doses ([2]; compound concentrations:100 nM and 1000 nM (sheet 'Lestaurtinib' of Supplementary Table 1),run:Lestaurtinib_02437_R1,Plate:MR007): 974 nM
potency estimated from few doses ([2]; compound concentrations:100 nM and 1000 nM (sheet 'Lestaurtinib' of Supplementary Table 1),run:Lestaurtinib_02438_R3,Plate:MR008): 83.1 nM
potency estimated from few doses ([2]; compound concentrations:100 nM and 1000 nM (sheet 'Lestaurtinib' of Supplementary Table 1),run:Lestaurtinib_02443_R2,Plate:MR009): 93.4 nM
potency estimated from few doses ([2]; compound concentrations:100 nM and 1000 nM (sheet 'Lestaurtinib' of Supplementary Table 1),run:Lestaurtinib_02473_R1,Plate:MR010): 84.5 nM
potency estimated from few doses ([2]; compound concentrations:100 nM and 1000 nM (sheet 'Lestaurtinib' of Supplementary Table 1),run:Lestaurtinib_02473_R3,Plate:MR010): 59.7 nM
potency estimated from few doses ([2]; compound concentrations:100 nM and 1000 nM (sheet 'Lestaurtinib' of Supplementary Table 1),run:Lestaurtinib_02482_R2,Plate:MR011): 86.4 nM
potency estimated from few doses ([2]; compound concentrations:100 nM and 1000 nM (sheet 'Lestaurtinib' of Supplementary Table 1),run:Lestaurtinib_02482_R3,Plate:MR011): 83.9 nM
potency estimated from few doses ([2]; compound concentrations:100 nM and 1000 nM (sheet 'Lestaurtinib' of Supplementary Table 1),run:Lestaurtinib_02487_R1,Plate:MR012): 703 nM
potency estimated from few doses ([2]; compound concentrations:100 nM and 1000 nM (sheet 'Lestaurtinib' of Supplementary Table 1),run:Lestaurtinib_02487_R2,Plate:MR012): 162 nM
potency estimated from few doses ([2]; compound concentrations:100 nM and 1000 nM (sheet 'Lestaurtinib' of Supplementary Table 1),run:Lestaurtinib_02496_R2,Plate:MR013): 83.9 nM
potency estimated from few doses ([2]; compound concentrations:100 nM and 1000 nM (sheet 'Lestaurtinib' of Supplementary Table 1),run:Lestaurtinib_02496_R3,Plate:MR013): 668 nM
potency estimated from few doses ([2]; compound concentrations:100 nM and 1000 nM (sheet 'Lestaurtinib' of Supplementary Table 1),run:Lestaurtinib_02566_R1,Plate:MR014): 708 nM
potency estimated from few doses ([2]; compound concentrations:100 nM and 1000 nM (sheet 'Lestaurtinib' of Supplementary Table 1),run:Lestaurtinib_02566_R2,Plate:MR014): 36.8 nM
potency estimated from few doses ([2]; compound concentrations:100 nM and 1000 nM (sheet 'Lestaurtinib' of Supplementary Table 1),run:Lestaurtinib_02566_R3,Plate:MR014): 497 nM
potency estimated from few doses ([2]; compound concentrations:100 nM and 1000 nM (sheet 'Lestaurtinib' of Supplementary Table 1),run:Lestaurtinib_02572_R1,Plate:MR015): 115 nM
potency estimated from few doses ([2]; compound concentrations:100 nM and 1000 nM (sheet 'Lestaurtinib' of Supplementary Table 1),run:Lestaurtinib_02577_R1,Plate:MR016): 141 nM
potency estimated from few doses ([2]; compound concentrations:100 nM and 1000 nM (sheet 'Lestaurtinib' of Supplementary Table 1),run:Lestaurtinib_02577_R3,Plate:MR016): 199 nM
potency estimated from few doses ([2]; compound concentrations:100 nM and 1000 nM (sheet 'Lestaurtinib' of Supplementary Table 1),run:Lestaurtinib_02584_R1,Plate:MR017): 85.5 nM
potency estimated from few doses ([2]; compound concentrations:100 nM and 1000 nM (sheet 'Lestaurtinib' of Supplementary Table 1),run:Lestaurtinib_02584_R2,Plate:MR017): 74.7 nM
potency estimated from few doses ([2]; compound concentrations:100 nM and 1000 nM (sheet 'Lestaurtinib' of Supplementary Table 1),run:Lestaurtinib_02584_R3,Plate:MR017): 80.1 nM
potency estimated from few doses ([2]; compound concentrations:100 nM and 1000 nM (sheet 'Lestaurtinib' of Supplementary Table 1),run:Lestaurtinib_02601_R1,Plate:MR018): 90.9 nM
potency estimated from few doses ([2]; compound concentrations:100 nM and 1000 nM (sheet 'Lestaurtinib' of Supplementary Table 1),run:Lestaurtinib_02601_R3,Plate:MR018): 93.4 nM
potency estimated from few doses [2, 3]: 115 nM
potency estimated from few doses [2, 4]: 84.3 nM
potency estimated from few doses ([2]; compound concentrations:100 nM and 1000 nM (sheet 'Lestaurtinib' of Supplementary Table 1),run:Lestaurtinib_02624_R3,Plate:MR020): 78.4 nM
potency estimated from few doses [2, 5]: 113 nM
potency estimated from few doses ([2]; compound concentrations:100 nM and 1000 nM (sheet 'Lestaurtinib' of Supplementary Table 1),run:Lestaurtinib_02741_R2,Plate:MR023): 144 nM
potency estimated from few doses ([2]; compound concentrations:100 nM and 1000 nM (sheet 'Lestaurtinib' of Supplementary Table 1),run:Lestaurtinib_02741_R3,Plate:MR023): 82.4 nM
potency estimated from few doses ([2]; compound concentrations:100 nM and 1000 nM (sheet 'Lestaurtinib' of Supplementary Table 1),run:Lestaurtinib_02748_R1,Plate:MR024): 151 nM
potency estimated from few doses ([2]; compound concentrations:100 nM and 1000 nM (sheet 'Lestaurtinib' of Supplementary Table 1),run:Lestaurtinib_02748_R2,Plate:MR024): 97.8 nM
potency estimated from few doses ([2]; compound concentrations:100 nM and 1000 nM (sheet 'Lestaurtinib' of Supplementary Table 1),run:Lestaurtinib_02748_R3,Plate:MR024): 98.7 nM
potency estimated from few doses ([2]; compound concentrations:100 nM and 1000 nM (sheet 'Lestaurtinib' of Supplementary Table 1),run:Lestaurtinib_02752_R1,Plate:MR025): 84.2 nM
potency estimated from few doses [2, 6]: 113 nM
potency estimated from few doses ([2]; compound concentrations:100 nM and 1000 nM (sheet 'Lestaurtinib' of Supplementary Table 1),run:Lestaurtinib_02765_R1,Plate:MR026): 86.1 nM
potency estimated from few doses [2, 7]: 95.3 nM
potency estimated from few doses ([2]; compound concentrations:100 nM and 1000 nM (sheet 'Lestaurtinib' of Supplementary Table 1),run:Lestaurtinib_02766_R1,Plate:MR027): 154 nM
potency estimated from few doses ([2]; compound concentrations:100 nM and 1000 nM (sheet 'Lestaurtinib' of Supplementary Table 1),run:Lestaurtinib_02766_R2,Plate:MR027): 63.6 nM
potency estimated from few doses [2, 8]: 76.7 nM
potency estimated from few doses ([2]; compound concentrations:100 nM and 1000 nM (sheet 'Lestaurtinib' of Supplementary Table 1),run:Lestaurtinib_02768_R1,Plate:MR028): 92.1 nM
potency estimated from few doses [2, 9]: 80.6 nM
potency estimated from few doses [2, 10]: 115 nM
